Laboratory results reported in PubChem BioAssay.
For part of these data: Entries with a potency or affinity are not part of this list. Some of the results follow. Activity calls are given as the source filed them.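 Rule for the calls, unless noted: active = fitted half-maximal concentration within the tested range, moderate curve steepness, significant signal drop, and little compound fluorescence or bead-linkage interference; inactive = the rest.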

Key:
[1] = molecular target: Cell division control protein 42 homolog (Homo sapiens) (UniProt P60953); assay: inhibition of fluorescent GTP binding to constitutively active Cdc42 – biochemical, multiplex bead flow cytometry, Bodipy-FL-GTP, dose response (AID 1333;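 active = fitted half-maximal concentration within the tested dose range, moderate curve steepness, a statistically real signal drop, and little compound fluorescence or tag-binding interference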)
[2] = molecular target: Cell division control protein 42 homolog (Homo sapiens) (UniProt P60953); assay: inhibition of fluorescent GTP binding to wildtype Cdc42 – biochemical, multiplex bead flow cytometry, Bodipy-FL-GTP, dose response (AID 1334); details: bead-based flow cytometry, Bodipy-FL-GTP binding to GST-Cdc42; at 100 µM (top of the series) unless noted
[3] = molecular target: GTPase HRas (Homo sapiens) (UniProt P01112); assay: Ras wt fluorescent GTP loading blockade – biochemical, wildtype, multiplex bead flow cytometry, dose response (AID 1335;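 active = fitted half-maximal concentration within 10 nM to 100 µM, steepness 0.5 to 2, significant signal drop, low assay interference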); details: bead-based flow cytometry, Bodipy-GTP binding to GST-Ras; at 100 µM (top of the series) unless noted
[4] = system: Ras-related protein Rab-7a (dog), GTP binding; assay: blockers of fluorescent GTP binding to Rab7 – biochemical, wildtype, multiplex bead flow cytometry, dose response (AID 1336; call rule not given here)
[5] = molecular target: GTPase HRas (Homo sapiens) (UniProt P01112); assay: blockade of GTP loading onto mutant Ras – biochemical, activated mutant, multiplex bead flow cytometry, dose response (AID 1341;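 active = dose-response curve with midpoint inside the tested range, moderate steepness, significant amplitude and little compound fluorescence or bead-attachment interference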;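 note: GST-tagged constitutively activated Ras mutant immobilized on beads and multiplexed with other GTPases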)
[6] = molecular target: Ras-related C3 botulinum toxin substrate 1 (Homo sapiens) (UniProt P63000); assay: inhibition of wildtype Rac1 nucleotide loading – biochemical, multiplex bead flow cytometry, dose response (AID 1340;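 active = dose curve with midpoint inside tested range, moderate steepness, plateau gap beyond fit error, low compound glow and bead-link interference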); details: GST-Rac1 beads, Bodipy-FL-GTP binding; at 100 µM (top of the series) unless noted
[7] = hit retest on RPL19A-GFP reporter strain – cell-based, S. cerevisiae, flow cytometry, cherry picks, mother/daughter gates, confirmation (AID 2270;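 active = GFP response below 50% of the DMSO control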); details: 3 h, at 10 µM, stronger effect = lower value, 100 = same GFP as DMSO wells
[8] = yeast TOR pathway reporter LAP4-GFP change – cell-based, cherry picks, flow cytometry, mother/daughter gates, confirmation (AID 2271;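 active = GFP response above 150% of the DMSO control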;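 note: ratio of sample to DMSO plate mean so 100% equals DMSO level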); details: S. cerevisiae LAP4-GFP strain, 3 h, at 10 µM, stronger effect = higher value, 100 means same as DMSO control
[9] = TOR pathway reporter MEP2-GFP, retest of hits – S. cerevisiae, flow cytometry GFP, cherry picks, confirmation (AID 2272;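 active = GFP response above 150% of the DMSO control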;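 note: ratio of well signal to plate DMSO mean so 100% equals DMSO level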); details: S. cerevisiae MEP2-GFP strain, 3 h, at 10 µM, stronger effect = higher value
[10] = yeast AGP1-GFP fluorescence change, single-dose – cell-based, flow cytometry, S. cerevisiae, cherry picks, confirmation (AID 2273;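 active = GFP response above 150% of the DMSO level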;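 note: median GFP channel fluorescence over the whole cell population gate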); details: S. cerevisiae AGP1-GFP strain, 3 h, at 10 µM
[11] = TOR pathway CIT2 reporter hit retest – S. cerevisiae, GFP fusion, cherry picks, mother/daughter gates, confirmation (AID 2274;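 active = GFP response above 150% of the DMSO level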); details: S. cerevisiae CIT2-GFP strain, flow cytometry, 3 h, at 10 µM, stronger effect = higher value
[12] = green-channel fluorescence artefact in S. cerevisiae – s288c strain, artefact control for yeast TOR pathway GFP screen, dose response (AID 2757;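 active = fluorescence span over the dose series, or activity score, above about 33, limit read from the data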;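 note: thousands of bead-calibrated equivalent soluble fluorophore molecules from median cell fluorescence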); details: 520 nm autofluorescence, flow cytometry, 3 h, at 33 µM, stronger effect = higher value, zero means same as solvent-only cells
[13] = measured here: daughter cell gate
[14] = measured here: mother cell gate

Chain of GTPase HRas (Homo sapiens) (P01112 whole entry, looked up): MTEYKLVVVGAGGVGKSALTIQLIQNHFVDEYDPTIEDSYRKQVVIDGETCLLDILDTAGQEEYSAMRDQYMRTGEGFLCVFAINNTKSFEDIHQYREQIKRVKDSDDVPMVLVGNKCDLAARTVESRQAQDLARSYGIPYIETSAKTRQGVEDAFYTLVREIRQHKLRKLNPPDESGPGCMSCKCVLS
Chain of Cell division control protein 42 homolog (Homo sapiens) (P60953 whole entry, looked up): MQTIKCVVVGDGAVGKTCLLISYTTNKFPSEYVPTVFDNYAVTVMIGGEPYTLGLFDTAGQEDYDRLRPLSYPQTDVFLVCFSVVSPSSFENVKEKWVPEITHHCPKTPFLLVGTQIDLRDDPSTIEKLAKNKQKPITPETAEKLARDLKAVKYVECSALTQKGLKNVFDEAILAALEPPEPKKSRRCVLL

In the case of `COc1ccc(-c2nnc(SCC(=O)c3cccs3)o2)cc1`, the outcome [1] is reported as “inactive”, the fluorescence, percent of control (lower = inhibition) [2] is reported as 94.6% and the GTP binding, percent of control [3] is reported as 141%. The outcome [4] was “inactive” and the outcome [5] was “inactive”.
For `COc1ccccc1NCc1sc(C(=O)O)cc1C`, the outcome [1] was “inactive”, the fluorescence, percent of control (lower = inhibition) [2] was 64.9% and the GTP binding, percent of control [3] was 86.4%. The outcome [4] was “inactive” and the outcome [5] was “inactive”.
With `O=C(COc1ncnc2cc([N+](=O)[O-])ccc12)NCCc1ccc(Cl)cc1` the outcome [1] was “inactive”, the fluorescence, percent of control (lower = inhibition) [2] was 36.6% and the GTP binding, percent of control [3] was 78.8%. For the same compound, the outcome [4] was “inactive” and the outcome [5] was “inactive”.
For `O=C(/C=C/c1ccc(Cl)c([N+](=O)[O-])c1)c1cccnc1`, the outcome [1] was “inactive”, the fluorescence, percent of control (lower = inhibition) [2] was 30.5% and the GTP binding, percent of control [3] was 73.5%. The outcome [4] was “inactive”, the GTP binding signal, raw median fluorescence (lower = inhibition) (MCF (arbitrary fluorescence units)) [6] was 206 and the outcome [5] was “inactive”. For the same compound, the GFP response vs DMSO [7] was 91.5% (inactive), the GFP response vs DMSO [7, 13] was 89.7% and the GFP response vs DMSO [7, 14] was 84.1%. For the same compound, the GFP response relative to DMSO [8] was 207% (active), the GFP response relative to DMSO ([8]; measured here: daughter cell gate response) was 192% and the GFP response relative to DMSO ([8]; measured here: mother cell gate response) was 215%. For the same compound, the GFP response vs DMSO [9] was 105% (inactive), the GFP response, % of DMSO [10] was 107% (inactive) and the GFP response, % of DMSO [11] was 86% (inactive). The GFP response, % of DMSO [11, 13] was 102%, the GFP response, % of DMSO [11, 14] was 72.8% and the fluorescence change (kMESF span) [12] was 1.02 (inactive).
